In PubChem BioAssay AID1159580 (chemical genetic matrix, 2015):
Several values for one entry are separate records, joined by “and”; a condition that tells them apart may be missing. Equal values may be shown once. Out of some 5,500 compounds screened, about 2,000 (36%) were called active. Not shown: some 18% with an inconclusive outcome. Rule as the data show it: active = normalized growth mostly below about 0.91 (no sharp cut-off); inconclusive = no clear call, values can overlap the other calls; inactive = mostly above about 0.92. This is one part of the list.

Experiment: chemical genetic growth profiling, strain panel (AID 1159580);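 also: tested at 20 µM; growth read once vehicle control cultures reached saturation at 30 °C; 1 = growth at the plate median or of vehicle wells; lower values mean less growth of the strain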
Details: growth OD
[1] = S. cerevisiae deletion strains, locus YAL040C, strain CLN3, hits give low values
[2] = S. cerevisiae deletion strains, locus YER002W, strain NOP16, hits give low values
[3] = S. cerevisiae deletion strains, locus YMR307W, strain GAS1, hits give low values
[4] = S. cerevisiae deletion strains, locus YNL175C, strain NOP13, hits give low values
[5] = S. cerevisiae deletion strains, locus YNL197C, strain WHI3, hits give low values
[6] = S. cerevisiae deletion strains, locus YNL224C, strain SQS1, hits give low values
[7] = S. cerevisiae deletion strains, locus YNL322C, strain KRE1, hits give low values
[8] = S. cerevisiae deletion strains, locus YOR083W, strain WHI5 (second series), hits give low values
[9] = S. cerevisiae deletion strains, locus YPL241C, strain CIN2, hits give low values

Measured: normalized growth

COc1ccc(NC(=O)c2ccc(-c3ccc(-c4noc(C)n4)cc3C)cc2)cc1N1CCN(C)CC1
inactive: [1] 1.05 | S. cerevisiae deletion strains, locus YCL061C, strain MRC1 (second series), hits give low values 0.982 | S. cerevisiae deletion strains, locus YDR363W, strain ESC2, hits give low values 0.959 | [2] 1.01 | S. cerevisiae deletion strains, locus YJR075W, strain HOC1, hits give low values 0.974 | [3] 0.933 | S. cerevisiae deletion strains, locus YNL153C, strain GIM3, hits give low values 0.946 | [4] 1.02 | [5] 1.04 | [6] 1.01 | [7] 0.965 | [8] 0.939 | [9] 0.994

CC(=O)NCCc1c[nH]c2ccc(O)cc12
inactive: [1] 1 | S. cerevisiae deletion strains, locus YBR021W, strain FUR4, hits give low values 1.03 | S. cerevisiae deletion strains, locus YBR229C, strain ROT2, hits give low values 0.96 | S. cerevisiae deletion strains, locus YCL029C, strain bik1, hits give low values 0.98 | S. cerevisiae deletion strains, locus YDL035C, strain GPR1, hits give low values 1.01 | S. cerevisiae deletion strains, locus YDL074C, strain BRE1, hits give low values 0.953 | S. cerevisiae deletion strains, locus YDL101C, strain DUN1, hits give low values 0.977 | S. cerevisiae deletion strains, locus YDL134C, strain PPH21, hits give low values 0.993 | S. cerevisiae deletion strains, locus YDL185W, strain tfp1, hits give low values 0.983 | S. cerevisiae deletion strains, locus YDL192W, strain arf1, hits give low values 0.982 | S. cerevisiae deletion strains, locus YDR101C, strain arx1, hits give low values 0.929 | S. cerevisiae deletion strains, locus YDR150W, strain NUM1, hits give low values 1.01 | S. cerevisiae deletion strains, locus YDR162C, strain NBP2, hits give low values 0.999 | S. cerevisiae deletion strains, locus YDR318W, strain mcm21, hits give low values 0.992 | S. cerevisiae deletion strains, locus YDR388W, hits give low values 0.991 | S. cerevisiae deletion strains, locus YDR502C, strain sam2, hits give low values 0.985 | S. cerevisiae deletion strains, locus YEL061C, strain CIN8, hits give low values 0.984 | [2] 0.993 | S. cerevisiae deletion strains, locus YER110C, hits give low values 0.986 | S. cerevisiae deletion strains, locus YER155C, strain BEM2, hits give low values 0.998 | S. cerevisiae deletion strains, locus YER167W, strain BCK2, hits give low values 0.992 | S. cerevisiae deletion strains, locus YGL078C, strain dbp3, hits give low values 0.999 | S. cerevisiae deletion strains, locus YGL086W, strain mad1, hits give low values 0.962 | S. cerevisiae deletion strains, locus YGL248W, strain PDE1, hits give low values 0.98 | S. cerevisiae deletion strains, locus YGR078C, strain PAC10, hits give low values 1.01 | S. cerevisiae deletion strains, locus YGR135W, strain pre9, hits give low values 1.06 | S. cerevisiae deletion strains, locus YGR252W, strain gcn5, hits give low values 1.05 | S. cerevisiae deletion strains, locus YHR030C, strain SLT2, hits give low values 0.997 | S. cerevisiae deletion strains, locus YHR079C, strain IRE1 (second series), hits give low values 0.992 | S. cerevisiae deletion strains, locus YHR094C, strain hxt1, hits give low values 0.991 | S. cerevisiae deletion strains, locus YHR129C, strain ARP1, hits give low values 0.993 | S. cerevisiae deletion strains, locus YHR200W, strain rpn10, hits give low values 0.989 | S. cerevisiae deletion strains, locus YIL066C, strain RNR3, hits give low values 0.956 | S. cerevisiae deletion strains, locus YIL073C, strain SPO22, hits give low values 0.989 | S. cerevisiae deletion strains, locus YIL125W, strain kgd1, hits give low values 0.988 | S. cerevisiae deletion strains, locus YIR030C, strain dcg1, hits give low values 0.997 | S. cerevisiae deletion strains, locus YJL095W, strain BCK1, hits give low values 0.982 | S. cerevisiae deletion strains, locus YJL134W, strain LCB3, hits give low values 0.992 | S. cerevisiae deletion strains, locus YJL168C, strain set2, hits give low values 0.995 | S. cerevisiae deletion strains, locus YJL187C, strain SWE1 (second series), hits give low values 0.95 | S. cerevisiae deletion strains, locus YJR043C, strain POL32, hits give low values 0.99 | S. cerevisiae deletion strains, locus YKL009W, strain mrt4, hits give low values 0.978 | S. cerevisiae deletion strains, locus YKL068W, hits give low values 0.986 | S. cerevisiae deletion strains, locus YKL085W, strain MDH1 (second series), hits give low values 0.982 | S. cerevisiae deletion strains, locus YKL085W, strain MDH1, hits give low values 0.982 | S. cerevisiae deletion strains, locus YKL190W, strain CNB1, hits give low values 0.993 | S. cerevisiae deletion strains, locus YKR001C, strain vps1, hits give low values 0.978 | S. cerevisiae deletion strains, locus YLR039C, strain RIC1, hits give low values 0.95 | S. cerevisiae deletion strains, locus YLR058C, strain SHM2, hits give low values 0.982 | S. cerevisiae deletion strains, locus YLR102C, strain apc9, hits give low values 0.999 | S. cerevisiae deletion strains, locus YLR262C, strain YPT6, hits give low values 0.967 | S. cerevisiae deletion strains, locus YLR268W, strain sec22, hits give low values 0.983 | S. cerevisiae deletion strains, locus YLR330W, strain CHS5, hits give low values 0.989 | S. cerevisiae deletion strains, locus YLR342W, strain FKS1 (second series), hits give low values 1.07 | S. cerevisiae deletion strains, locus YLR371W, strain rom2, hits give low values 1.02 | S. cerevisiae deletion strains, locus YLR418C, strain cdc73, hits give low values 1.05 | S. cerevisiae deletion strains, locus YML016C, strain PPZ1, hits give low values 0.992 | S. cerevisiae deletion strains, locus YML032C, strain rad52, hits give low values 0.978 | S. cerevisiae deletion strains, locus YML124C, strain tub3, hits give low values 0.995 | S. cerevisiae deletion strains, locus YMR078C, strain ctf18, hits give low values 0.99 | S. cerevisiae deletion strains, locus YMR223W, strain ubp8, hits give low values 1.03 | S. cerevisiae deletion strains, locus YMR263W, strain SAP30, hits give low values 1 and 0.976 | [3] 1.05 | S. cerevisiae deletion strains, locus YNL067W, strain RPL9B, hits give low values 0.959 | S. cerevisiae deletion strains, locus YNL128W, strain TEP1, hits give low values 1.01 | [4] 1.01 | [5] 1.01 | [6] 1.02 | S. cerevisiae deletion strains, locus YNL233W, strain BNI4, hits give low values 0.966 | S. cerevisiae deletion strains, locus YNL250W, strain rad50, hits give low values 0.967 | S. cerevisiae deletion strains, locus YNL271C, strain bni1, hits give low values 0.982 | S. cerevisiae deletion strains, locus YNL298W, strain CLA4, hits give low values 1 | S. cerevisiae deletion strains, locus YNL307C, strain MCK1, hits give low values 0.987 | [7] 1.02 and 0.994 | S. cerevisiae deletion strains, locus YNR052C, strain pop2, hits give low values 0.996 | S. cerevisiae deletion strains, locus YOL006C, strain TOP1, hits give low values 0.933 | S. cerevisiae deletion strains, locus YOL012C, strain htz1 1.04 | S. cerevisiae deletion strains, locus YOL147C, strain pex11, hits give low values 0.993 | S. cerevisiae deletion strains, locus YOR061W, strain CKA2, hits give low values 0.963 | S. cerevisiae deletion strains, locus YOR069W, strain VPS5, hits give low values 0.997 | [8] 1.01 | S. cerevisiae deletion strains, locus YOR136W, strain idh2, hits give low values 0.989 | S. cerevisiae deletion strains, locus YOR144C, strain elg1, hits give low values 0.994 | S. cerevisiae deletion strains, locus YOR184W, strain ser1, hits give low values 1 | S. cerevisiae deletion strains, locus YOR316C, strain cot1, hits give low values 0.986 | [9] 1.01 and 0.993 | S. cerevisiae deletion strains, locus YPR119W, strain clb2, hits give low values 0.988 | S. cerevisiae deletion strains, locus YPR141C, strain kar3, hits give low values 0.981 | S. cerevisiae deletion strains, locus YPR163C, strain tif3, hits give low values 0.986 | S. cerevisiae deletion strains, locus YPR167C, strain met16, hits give low values 0.992 | S. cerevisiae deletion strains, strain wtn01, hits give low values 1 | S. cerevisiae strains, strain wild type, hits give low values 0.987
